Bioassay records: PubChem BioAssay, National Center for Advancing Translational Sciences (NCATS)
FLuc inh – Photinus pyralis luciferase inhibition. purified P. pyralis luciferase, luminescence, biochemical. Potency, µM (titrated, usually from 115 µM), usual class: inhibitors. actives 2.5% (n = 76,000); also: nearly all actives have a fitted effect of over 65% in size
Target sequence (P08659 whole entry, looked up): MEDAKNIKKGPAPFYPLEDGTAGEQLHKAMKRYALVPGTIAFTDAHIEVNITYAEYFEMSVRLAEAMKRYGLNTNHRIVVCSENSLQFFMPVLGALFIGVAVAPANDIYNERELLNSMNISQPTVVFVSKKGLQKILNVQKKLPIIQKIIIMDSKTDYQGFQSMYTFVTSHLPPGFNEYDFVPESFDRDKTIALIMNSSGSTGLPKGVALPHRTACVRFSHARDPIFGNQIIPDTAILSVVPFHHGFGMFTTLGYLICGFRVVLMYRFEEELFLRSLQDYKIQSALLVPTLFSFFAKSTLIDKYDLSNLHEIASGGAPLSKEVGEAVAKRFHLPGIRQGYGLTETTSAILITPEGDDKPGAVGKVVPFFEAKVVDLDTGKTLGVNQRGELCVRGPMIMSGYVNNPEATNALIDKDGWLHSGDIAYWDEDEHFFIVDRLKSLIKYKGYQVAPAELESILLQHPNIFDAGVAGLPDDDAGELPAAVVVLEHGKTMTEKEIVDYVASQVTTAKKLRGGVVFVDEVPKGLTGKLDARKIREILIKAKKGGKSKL
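Luminescence read by CCD imager after adding enzyme (10nM final) to wells holding compound, titrated in qHTS. Substrates 10uM each D-luciferin and ATP; buffer 50mM Tris acetate pH 7.5, 10mM Mg acetate, Tween-20, BSA.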
NIH3T3 tox – cytotoxic compounds in NIH 3T3 cells | actives 4.3% (n = 94,000) | NIH 3T3 viability, CellTiter-Glo ATP luminescence, 48-72 h | Potency, µM (doses to about 96.7 µM), for the others: at the top dose activity change, negative = cytotoxicity, usual class: inhibitors; also: nearly all actives have a fitted effect of over 55% in size
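First NIH 3T3 cells are plated at 400 cells/well; next compound is pinned in; then plates incubate 48 or 72 hr at 37 °C; finally CellTiter-Glo is added and luminescence read after 10 min.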
NPR1 antag – human Npr1 receptor antagonism | actives 1.6% (n = 76,000) | Potency, µM (top dose mostly 46.3 µM), inactives show top-dose activity change, negative = inhibition, hits mostly inhibitors | HEK293 hNpr1 GloSensor cGMP, ANP-stimulated luminescence | AID 1347048; calls by dose curve; also: nearly all actives have a fitted effect of over 60% in size
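HEK293 cells stably expressing human Npr1 and cGMP GloSensor pGS-40F, loaded 2 h with 2% GloSensor reagent, given compound 30 min at room temperature. Luminescence read before and 20 min after 0.1 nM hNppA.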
SNCA expr inhib – SNCA gene expression inhibition. HEK-293 SNCA-luciferase knock-in, luminescence, 24 h. Potency, µM (doses to about 57.2 µM), for the others: top-dose activity change, negative = inhibition, most hits filed as inhibitors. actives 0.17% (n = 140,000);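 also: plate controls were DMSO cells for no effect and cell-free wells for full effect; nearly all actives have a fitted effect of over 45% in size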
HEK293 tox – kills HEK 293 cells; HEK 293 viability, ATP luminescence (CellTiter-Glo), 48-72 h; Potency, µM (highest dose often 115 µM), for inactives: at the highest dose activity change, negative = cytotoxicity, usual class: inhibitors; actives 6.6% (n = 94,000); also: nearly all actives have a fitted effect of over 60% in size
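ATP-coupled CellTiter-Glo luminescence served as viability read-out, recorded 10 min after reagent addition at room temperature. HEK 293 cells, 250 cells/well, had been incubated with pintool-transferred compound for 48 or 72 hr at 37 degree Celsius.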
SNCA viab count – reduces viability of HEK-293 SNCA reporter cells; HEK-293-SNCA-luc viability, GF-AFC fluorescence, 24 h; Potency, µM (series often up to 57.1 µM), for the others: at the top dose activity change, negative = cytotoxicity, usual class: cytotoxic; actives 0.12% (n = 150,000); AID 1671193;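 also: 0% = DMSO-treated cells and -100% = medium-only wells without cells; nearly all actives have a fitted effect of over 30% in size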
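Cytotoxicity counterscreen: after 24 h compound treatment of genome-edited SNCA-luciferase HEK-293 cells, live-cell protease substrate GF-AFC read by fluorescence after 30 min; activity scaled between DMSO (0%) and medium-only (-100%), curves Hill-fitted.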
* hit, by the source's call; [ ] = dose if it differs, or a comment. Hits are enriched below; roughly 7.4% of the tested compounds scored in any of these assays. Unless noted, calls follow the shape of the dose curve; as a rule, active = well fitted curve in the direction sought with a large enough effect; inconclusive = small, poorly fitted or top-dose-only effect, or another doubt; inactive = no such curve, though single readings can be large; an effect the other way counts as inactive or inconclusive. Unless noted, % is scaled to controls: 0 for no effect and ±100 for the full control effect; potency is read from the fitted curve at half-maximal effect.

Cc1noc(C)c1C(=O)N1CCC2(CC1)CN(C(=O)c1ccc(Cl)cc1)CCO2 was read as NIH3T3 tox 6.3µM*, SNCA expr inhib inconclusive, HEK293 tox 0% and SNCA viab count 4%.
CN(Cc1cnn(-c2ccccc2)c1)Cc1cc2ccccc2[nH]c1=O was read as FLuc inh inactive, NIH3T3 tox inactive, NPR1 antag 5%, SNCA expr inhib -24%, HEK293 tox -1% and SNCA viab count -2%.
Screening Cc1cc(Cl)ccc1NC(=O)c1cnc(-c2ccccc2)nc1-c1ccncc1 returned FLuc inh inactive, NIH3T3 tox 20µM*, NPR1 antag inconclusive, SNCA expr inhib 0%, HEK293 tox 45µM* and SNCA viab count -13%.
Cc1ccccc1N1CCN(C(=O)c2ccc3c(c2)N(C)C2CCCCCN2C3=O)CC1 (stereo not given) was read as FLuc inh inactive, NIH3T3 tox inconclusive, NPR1 antag 0%, SNCA expr inhib inconclusive, HEK293 tox 45µM* and SNCA viab count -9%[12.5 µM].
`COc1ccccc1-c1ccc(CN2CCCCC2C(=O)NCc2ccc(C(F)(F)F)cc2)cc1` (stereo not given) gave NIH3T3 tox inconclusive, SNCA expr inhib -19%, HEK293 tox inconclusive and SNCA viab count 1%.
Screening NC(=O)Cc1c[nH]c2ncc(-c3ccc(Cl)cc3)cc12 returned FLuc inh 79µM*, NIH3T3 tox inconclusive, NPR1 antag -24%[70.6 µM], SNCA expr inhib 10%[87.6 µM], HEK293 tox inconclusive and SNCA viab count -3%[87.6 µM].
Screening CNC(=O)C1CCN(c2nccc(Nc3ccccc3Cl)n2)CC1 returned NIH3T3 tox inconclusive, SNCA expr inhib 19%[87.6 µM], HEK293 tox inconclusive and SNCA viab count -2%[12.5 µM].
`O=C(Nc1ccc(F)cc1)c1ccn2nccc2c1` gave FLuc inh 50µM*, NIH3T3 tox -26%[138 µM], NPR1 antag -9%[70.6 µM], SNCA expr inhib 144%[87.6 µM], HEK293 tox inconclusive and SNCA viab count 1%[87.6 µM].
`Cc1ccc(-c2cc3c(=O)n(CC(O)c4ccc(C)c(C)c4)ccn3n2)c(C)c1` (stereo not given) gave FLuc inh inactive, NIH3T3 tox inconclusive, NPR1 antag inconclusive, SNCA expr inhib -21%, HEK293 tox 40µM* and SNCA viab count -10%.
CCCCn1c(=O)c(C(=O)N2CCN(C(=O)NC(C)C)CC2)nc2cccnc21 was read as NIH3T3 tox -28%, SNCA expr inhib -5%, HEK293 tox -3% and SNCA viab count 10%.
Screening Cc1noc(C)c1Cc1ccc(C(=O)NCCc2noc(-c3ccccc3)n2)o1 returned NIH3T3 tox inconclusive, SNCA expr inhib 23%, HEK293 tox inconclusive and SNCA viab count 9%.
Screening Cc1noc2c(NCCCn3ccnc3)cc(-c3cccc(C(F)(F)F)c3)nc12 returned FLuc inh inactive, NIH3T3 tox inconclusive, NPR1 antag 0%[70.6 µM], SNCA expr inhib inconclusive, HEK293 tox inconclusive and SNCA viab count -12%[87.6 µM].
O=C(c1ccoc1)N1CCC(n2cc(-c3nc(-c4ccccc4)no3)nn2)CC1 was read as FLuc inh inconclusive, NIH3T3 tox inconclusive, NPR1 antag -23%, SNCA expr inhib 23%, HEK293 tox inconclusive and SNCA viab count -3%.
Screening O=C(NC[C@H]1OC[C@@H](N(Cc2cccs2)Cc2cccs2)[C@@H]1O)c1ccccc1 returned FLuc inh inactive, NIH3T3 tox inconclusive, NPR1 antag -4%[70.6 µM], SNCA expr inhib -32%[87.6 µM], HEK293 tox inconclusive and SNCA viab count inconclusive.
Screening Cn1nc(C(=O)N2CCC[C@H](n3c(=O)n(CC4CC4)c4cccnc43)C2)c2ccccc21 returned NIH3T3 tox inconclusive, SNCA expr inhib inconclusive, HEK293 tox 32µM* and SNCA viab count inconclusive.
For Fc1ccc2c(c1)nc1n2[C@@H](CNC2CCCCC2)COC1 the results were FLuc inh inactive, NIH3T3 tox 28µM*, NPR1 antag -18%[70.6 µM], SNCA expr inhib 6%[87.6 µM], HEK293 tox inconclusive and SNCA viab count -2%[87.6 µM].
For COc1cccc(-c2cccc(C(=O)N3CCN(C(=O)c4ccc(C(F)(F)F)cc4)CC3)c2)c1 the results were NIH3T3 tox inconclusive, SNCA expr inhib -17%, HEK293 tox inconclusive and SNCA viab count 1%[12.5 µM].
O=C(c1ccc(Cl)s1)N1CCC2(CC1)CN(c1ccncn1)CC2CO (stereo not given) was read as FLuc inh inactive, NIH3T3 tox inconclusive, NPR1 antag inconclusive, SNCA expr inhib -14%, HEK293 tox 50µM* and SNCA viab count -7%[12.5 µM].
O=C(NCc1ccccc1)c1cn2cc(-c3ccc(F)cc3)sc2n1 was read as NIH3T3 tox -34%, SNCA expr inhib 10%, HEK293 tox -9% and SNCA viab count 16%.
Screening Cc1ccc(C2Cn3nnc(C(=O)N4CCC(C(=O)NC5CCC(C)CC5)CC4)c3CO2)cc1 (stereo not given) returned FLuc inh 28µM*, NIH3T3 tox -22%, NPR1 antag -4%, SNCA expr inhib 5%, HEK293 tox -15% and SNCA viab count 0%.
For O=C(NCc1ccc(F)cc1)C1CCc2nnc(CN[S+](=O)([O-])c3ccccc3Cl)n21 (stereo not given) the results were NIH3T3 tox inactive, SNCA expr inhib 7%, HEK293 tox inactive and SNCA viab count 9%.
Screening Cc1cnc(-c2ccccc2)n1C1CCN(C(=O)Cc2cccc(F)c2)CC1 returned NIH3T3 tox -29%, SNCA expr inhib 29%, HEK293 tox inconclusive and SNCA viab count 6%.
`CNCCN1C(=O)CC[C@H]2CN(c3ncc(Cl)cc3F)CC[C@H]21` gave FLuc inh inactive, NIH3T3 tox -34%, NPR1 antag -6%, SNCA expr inhib -23%, HEK293 tox inconclusive and SNCA viab count 13%.
Screening Cc1ccc(NC(=O)Cn2ccn3nc(-c4ccccc4)c(CO)c3c2=O)c(C)c1 returned FLuc inh inactive, NIH3T3 tox inconclusive, NPR1 antag -11%, SNCA expr inhib -18%, HEK293 tox 45µM* and SNCA viab count 4%.
COc1ccc([C@H]2C[C@@H](O)[C@@H](O)[C@@H]2NS(=O)(=O)c2ccc(Cl)cc2)cc1 was read as FLuc inh inactive, NIH3T3 tox -29%[138 µM], NPR1 antag -15%[70.6 µM], SNCA expr inhib 7%[87.6 µM], HEK293 tox -29%[172 µM] and SNCA viab count 3%[87.6 µM].
For N#Cc1cccc(-c2ccnc(N[C@H]3CO[C@H]4[C@@H]3OC[C@H]4OC(=O)Nc3cccc(C(F)(F)F)c3)n2)c1 the results were FLuc inh inactive, NIH3T3 tox -22%, NPR1 antag inconclusive, SNCA expr inhib inconclusive, HEK293 tox 28µM* and SNCA viab count inconclusive.
